Screens deposited in PubChem by National Center for Advancing Translational Sciences (NCATS).
Cruzain inh noDet: qHTS Assay for Promiscuous and Specific Inhibitors of Cruzain (without detergent); Cruzipain (Trypanosoma cruzi), P25779; purified cruzain, Z-FR-AMC fluorescence, no detergent; Potency, µM, usual class: inhibitors; hit rate 2.3% among 200,000; note: nearly all actives have a fitted effect of over 40% in size
Target sequence (P25779 123-467 limits assumed): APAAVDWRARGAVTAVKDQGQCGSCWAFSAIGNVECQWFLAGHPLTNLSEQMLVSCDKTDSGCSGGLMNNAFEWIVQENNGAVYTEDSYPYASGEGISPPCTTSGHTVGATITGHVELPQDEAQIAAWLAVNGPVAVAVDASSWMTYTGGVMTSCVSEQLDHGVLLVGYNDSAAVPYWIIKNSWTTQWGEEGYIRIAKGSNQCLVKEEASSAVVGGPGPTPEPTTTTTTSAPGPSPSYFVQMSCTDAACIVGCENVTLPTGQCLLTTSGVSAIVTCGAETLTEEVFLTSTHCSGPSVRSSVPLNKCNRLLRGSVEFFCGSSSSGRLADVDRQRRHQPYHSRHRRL
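Purified cruzain at 1.5 nM, pre-incubated 15 min with compound at room temperature in 100 mM sodium acetate pH 5.5, 5 mM DTT, 0.00005% Triton X-100. Reaction started with 2 uM Z-FR-AMC; AMC fluorescence increase over 60 s gives rate.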
Cruzain inh Det: qHTS Assay for Promiscuous and Specific Inhibitors of Cruzain (with detergent); hit rate 0.43% among 200,000; purified cruzain, Z-FR-AMC fluorescence, 0.01% Triton; Potency, µM, most hits filed as inhibitors; AID 1478, 2009; Cruzipain (Trypanosoma cruzi), P25779; note: nearly all actives have a fitted effect of over 40% in size
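Sodium acetate buffer (100 mM, pH 5.5) containing 5 mM DTT and 0.01% Triton X-100 hosted 1.5 nM cruzain and test compound for 15 min at room temperature. Cleavage of 2 uM Z-FR-AMC was then tracked by fluorescence.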
Hits are given with their value; n = inactive; u = inconclusive; ! = a repeat was not active. Most compounds without a hit are left out; they make up all but 2.6% or so of the library. Calls come from the whole dose curve; as a rule, active = well fitted curve in the direction sought with a large enough effect; inconclusive = small, poorly fitted or top-dose-only effect, or another doubt; inactive = no such curve, though single readings can be large; an effect the other way counts as inactive or inconclusive.

SMILES	Cruzain inh noDet	Cruzain inh Det
C/C(CC(=O)Nc1ccc(C)c(Cl)c1)=N\NC(=O)Cc1ccccc1	n	n
CCOC(=O)c1oc2ccc(S(=O)(=O)n3nc(-c4ccc(C)cc4)cc3N)cc2c1C	u	n
CCc1nnc(NC(=O)c2ccc(-c3cccc(C(F)(F)F)c3)o2)s1	13µM	n
CCCCN(C)c1nnc(NC(=O)Nc2cccc(C(C)=O)c2)s1	n	n
O=C1SCC(c2ccc(Cl)cc2Cl)=NN1Cc1nnc(-c2ccccc2)o1	16µM	n
O=c1[nH]c(/C(Cl)=C/c2cccc(C(F)(F)F)c2)nc2cc(Cl)ccc12	3.2µM	n
COc1ccc(N2CCN(C(=O)c3ccncc3)CC2)cc1	n	n
COc1ccc(N=C2C(=Nc3ccc(OC)cc3)N(c3ccc(N(C)C)cc3)C(=S)N2c2ccc(OC)cc2)cc1	7.9µM	n
Cc1ccn2cc(CCNS(=O)(=O)c3ccc4c(c3)OCCO4)nc2c1	n	n
O=c1c2ccccc2nnn1CSc1nc2ccccc2c(=O)n1Cc1ccco1	10µM	n
CCOc1ccc(NC(=O)Cn2c(=O)c(CNc3ccccc3)cc3cc4c(cc32)OCCO4)cc1	n	n
O=c1c2oc3ccccc3c2n(Cc2cccc(C(F)(F)F)c2)c(=O)n1Cc1ccc2c(c1)OCO2	n	n
CC(C)Sc1nc(SCC(=O)NCc2ccco2)c2c3c(sc2n1)COC(C)(C)C3	25µM	25µM
O=C(O)c1cccc(NC(=O)c2cccc(S(=O)(=O)N3CCCCC3)c2)c1	n	n
CC(=O)CSc1nc(N)c(C#N)c(-c2cccs2)c1C#N	n	n
Cc1ccc2oc(C(=O)Nc3sc4c(c3C(=O)NCc3ccccc3)CCCC4)cc(=O)c2c1	n	n
COc1ccc(C(=O)NC2c3ccccc3-c3ccccc32)cc1	20µM	n
COc1ccc(-n2nc(C(=O)c3cccs3)cc(-c3nc4ccccc4[nH]3)c2=N)cc1	n	n
CC(C)(C)C1CCc2c(sc(N)c2C(N)=O)C1 (stereo unspecified)	25µM	n
O=C(COc1ccc(S(=O)(=O)NC2CCCCC2)cc1)Nc1ccc(C(F)(F)F)cc1	n	n
CCOc1ccc(-n2nc3ccc(NC(=O)c4ccc5c(c4)OCCO5)cc3n2)cc1	13µM	n
CCN(CC)CCOC(=O)c1ccc(NC(=O)c2cc3c(s2)-c2ccccc2OC3)cc1	u	n
CCOc1ccccc1CNC(=O)CSc1n[nH]c(-c2ccccc2)n1	n	n
CCCN(CCC)c1nn2c(=O)c(C(=O)NCc3cc(Br)ccc3OC)cnc2s1	n	n
CC(C)(C)C1CCc2c(sc(NC(=O)c3ccco3)c2C(N)=O)C1 (stereo unspecified)	n	n
SMILES	Cruzain inh noDet	Cruzain inh Det
N#CC1=C(N)Nc2nc3ccccc3n2C1c1ccc(Cl)cc1 (stereo unspecified)	32µM	n
O=c1cc(NCc2ccccc2)nc2n1CCCS2	25µM	n
Cc1cc2c(cc1C)CSC(c1ccc3ccccc3c1O)SC2	25µM	n
COC(=O)c1ccc(C(C(=O)NC2CCCCC2)N(CCc2ccccc2)C(=O)Cc2cccs2)cc1 (stereo unspecified)	13µM	n
CCOC(=O)c1c(NC(=O)C2c3ccccc3Oc3ccccc32)sc(C)c1C	u	n
Cc1ccc(S(=O)(=O)Nc2ccc(-c3nc4cc(NS(=O)(=O)c5ccc(C)cc5)ccc4o3)cc2)cc1	7.9µM	n
COCCCn1c(-c2ccco2)nc2ccccc2c1=O	n	n
Cc1cccc(OCCCC(=O)Nc2ccc(N3CCCCC3)cc2)c1C	20µM	n
CCN(CC)c1ccc(/C=C(\C#N)c2nc(-c3cccs3)c(NC(C)=O)s2)cc1	16µM	n
COc1cc(C(=O)Nc2ccc(Oc3ncnc4sc(-c5ccccc5)cc34)cc2)cc(OC)c1OC	n	n
CCOc1ccc(/C=C2/SC(=S)N(n3c(C)ccc3C)C2=O)cc1	n	n
O=c1cc(-c2ccccc2)oc2cc(O[C@@H]3O[C@H](CO)[C@@H](O)[C@H](O)[C@H]3O)c(O)c(O)c12	n	n
CCc1ccc2occ(CC(=O)Nc3c(C(=O)Nc4ccc(OC)cc4)oc4ccccc34)c2c1	n	n
CCOC(=O)CSc1nc2ccccc2c(=O)n1Cc1ccco1	n	n
Cc1ccc(-c2nnc(Nc3ccc(O)cc3)c3ccccc23)cc1S(=O)(=O)NCc1nc2ccccc2[nH]1	n	n
O=[N+]([O-])c1ccc(N2CCNCC2)cc1NC1CC1	n	n
Cc1cccc(OCc2nc(CC(=O)Nc3ccc(C)cc3C)cs2)c1	n	n
CN(C)c1ccc(C(=O)c2ccc(N(C)C)cc2)cc1	n	n
Cc1ccc(S(=O)(=O)N(CC(=O)Nc2cccnc2)c2cc(Cl)ccc2C)cc1	u	n
COc1ccc(N2CCN(C(=O)c3sc4nc5n(c(=O)c4c3C)CCC5)CC2)cc1	n	n
N#Cc1cc(C(=O)c2cc(Cl)ccc2O)cn(-c2ccccc2)c1=O	n	n
O=C(Cc1ccc(Br)cc1)NC1CCCCC1	n	n
CCOc1ccc2nc(NC(=O)CSc3nc4ccccc4c(=O)n3Cc3ccco3)sc2c1	7.9µM	n
O=C(/C=C/c1ccc(Br)cc1)c1ccc(NC2=NCCCS2)cc1	u	n
Cc1cccc(C2=NN(c3ccc(Br)cc3)[C@@H](C(=O)N3CCOC3=O)[C@@H]2c2ccc([N+](=O)[O-])cc2)c1	6.3µM	n
SMILES	Cruzain inh noDet	Cruzain inh Det
COc1ccccc1CNC(=O)CCS(=O)(=O)c1ccc2c(c1)oc(=O)n2C	n	n
COc1cccc(/C=C/c2nc(C#N)c(N3CCN(C)CC3)o2)c1	3.2µM	25µM
CCOc1ccc(S(=O)(=O)c2cn(Cc3ccc(C)cc3)c3ccc(OC)cc3c2=O)cc1	n	n
Cc1ccc(C)c(NC(=O)CCc2nc3cccnc3n2Cc2cccs2)c1	n	n
FC(F)(F)c1cnc(-c2cnc3c(-c4ccc(Cl)cc4)cnn3c2)c(Cl)c1	10µM	n
COc1ccc(N2CC(NC(=O)C(c3ccccc3)c3ccccc3)CC2=O)cc1OC (stereo unspecified)	u	n
COC(=O)C1=C(C)NC(=S)NC1c1ccc(-c2cccc(Cl)c2)o1 (stereo unspecified)	25µM	n
COC(=O)c1cc2oc3ccccc3c2n1Cc1c(F)cccc1Cl	n	n
Cc1ccc(S(=O)(=O)c2nnn3c2nc(NCc2ccc(F)cc2)c2sccc23)cc1C	n	n
Cc1cccc(C)c1NC(=O)Cn1c(=O)n(Cc2ccco2)c(=O)c2ccc(C(=O)NC3CCCC3)cc21	n	n
CN(C)c1ccc(C(=C2C=CC(=[N+](C)C)C=C2)c2ccccc2)cc1	25µM!	n
COc1cccc(N2CC(NC(=O)COc3ccc4ccccc4c3)CC2=O)c1 (stereo unspecified)	n	n
COc1ccc(OC)c(S(=O)(=O)N2Cc3ccccc3CC2C(=O)Nc2ccc(C(C)=O)cc2)c1 (stereo unspecified)	n	n
N#C/C(=C/c1ccc(-c2ccccc2)o1)c1nc(-c2cccs2)cs1	7.9µM	n
CCc1ccc(S(=O)(=O)NCCc2cn3ccccc3n2)s1	n	n
CN(CCOc1ccc(-c2ccn(S(=O)(=O)c3ccc(Cl)cc3)n2)cc1)c1ccccn1	n	n
Cc1cccc(N=C2NN=C(c3ccc4c(c3)OCCO4)CS2)c1	16µM	n
COc1cccc(-c2nc(-c3ccccc3)no2)c1	n	n
